Test [1] in a line: P. berghei load reduction in hepatocytes – cell-based, HepG2, luciferase luminescence, HepG2 viability, primary screen (AID 624349; in the data active means parasite load remaining mostly below about 12%, no sharp cut-off; inactive means mostly above about 10%;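 further: 100% = mean of DMSO negative control wells on the same plate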). To be noted: P. berghei liver stage in HepG2, luciferase luminescence, concentration not given here; parasite load remaining: stronger effect = lower value; viability: measured here: HepG2 viability without parasites.
Test [2] in a line: Wnt pathway potentiators raising nuclear beta-catenin – imaging, WNT3A-conditioned medium, mouse C2C12, NPC library, primary screen (AID 1117326; in the data active means nuclear beta-catenin stimulation mostly above about 4.2%, no sharp cut-off; inactive means mostly below about 10%). To be noted: stronger effect = higher value.
A short description of test [3]: stimulators of insulin release from INS-1E, primary screen, cell-based, 5 mM glucose, NPC library (AID 1117329;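 active means compound raises insulin release from rat beta cells at 5 mM glucose, no numeric limit stated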). To be noted: rat INS-1E insulin secretion, at 10 µM, stronger effect = higher value.
A short description of test [4]: growth inhibition of GSK3B-pretreated HCT116 cells – cell-based, CellTiter-Glo, 0.2 to 20 µM (AID 1117336;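 active means compounds lowering colon cancer cell viability after pretreatment blocking the GSK3B kinase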). To be noted: HCT116 viability after GSK3B inhibitor, at 20 µM, stronger effect = higher value. Background: In ATP-based viability assays light output follows the ATP content of the culture.
A short description of test [5]: inhibition of endothelial tube formation, primary screen, imaging, VEGF stimulated, CD31 staining, tube area, NPC library (AID 1117340;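 active means compound that reduces growth-factor-driven endothelial tube area in a mixed cell culture, no cutoff stated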). To be noted: VEGF-stimulated ADSC/ECFC co-culture, at 10 µM, stronger effect = higher value.
Test [6] can be described thus: GLP1 release stimulators, primary, NCI-H716, NPC library (AID 1117341;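 active means compound raises GLP1 secretion from the human gut endocrine cells, with no numeric limit stated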). To be noted: NCI-H716 cells, at 10 µM, stronger effect = higher value.
Test [7] in a line: HCT116 colon cancer cell growth inhibition, primary screen, CellTiter-Glo luminescence, NPC library (AID 1117342;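 active means compounds that lower survival of HCT116 colon cancer cells in the luminescence readout, no numeric limit stated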). To be noted: at 20 µM (top of the series).
Test [8] is described as follows: reduced SW480 viability measured with CellTiter-Glo, NPC library, primary (AID 1117343;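 active means compounds that lower viability of the colon cancer cells in the luminescence readout, with no numeric limit stated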). To be noted: CellTiter-Glo luminescence; at 20 µM (top of the series) unless noted.
The nature of test [9]: NPC library primary testing for decreased DLD-1 cell viability via CellTiter-Glo (AID 1117346;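 active means compounds that lower survival of DLD-1 colon cancer cells in the luminescence readout, no cutoff given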). To be noted: DLD-1 viability, CellTiter-Glo luminescence; at 20 µM (top of the series).
Test [10] in a line: viability loss with induced miR-34 in A549 – imaging, A549 dox-inducible miR-34, nuclei and caspase counts, primary screen (AID 1347080;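 active means compounds whose cell count with miR-34 switched on is under 0.7 times the count with it off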). To be noted: A549 miR-34 inducible, Hoechst nuclei count, 48 h.
Test [11] can be described thus: MELAS cybrid and Rieske KO viability enhancers – cell-based, MELAS cybrids, Rieske KO mouse fibroblasts, CellTiter-Glo, primary screen (AID 1508586).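 Further: z relative to plate mean and SD of compound and empty wells.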 To be noted: low glucose.
Test [12] addresses NAD(+) hydrolase SARM1 (Homo sapiens) (UniProt Q6SZW1). The experiment in a line: blocking NAD cleavage by SARM1 SAM-TIR – cell lysate, NAD-Glo luminescence (AID 1508614;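 active means compound whose remaining NAD level is above about 45 nM, limit read from the data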). To be noted: SAM-TIR HEK293T lysate NADase, at 1 µM, stronger effect = higher value.
Test [13] in a line: galactose survival enhancers in mitochondrial complex I cybrids – cell-based, galactose medium, ATP luminescence, primary screen (AID 1645843;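 active means z-score of at least 1.8 in each of two replicates, scored against plate mean and spread of sample wells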;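 further: positive z means more ATP and so rescue of galactose-driven cybrid death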). To be noted: complex I mutant cybrid cells, 72 h, stronger effect = higher value.
Test [14] concerns the target ATP-dependent translocase ABCB1 (Homo sapiens) (UniProt P08183). The experiment in a line: P-glycoprotein substrate transport blockade – cell-based (AID 377; in the data active means fluorescence slope change above about 50%). To be noted: MDR1-expressing cells, fluorescent substrate accumulation slope; stronger effect = higher value; concentration not given here.
Test [15] can be described thus: compounds altering viability of human ES cells (AID 493140; call rule not given here;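 further: cells exposed to compounds for four days before counting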). To be noted: human embryonic stem cell survival screen; stronger effect = higher value.
The mark [16] stands for this setting: stronger effect = lower value, cell number ratio, induced over uninduced.
Setting [17] is: measured here: relative caspase fold change +Dox/-Dox.
[18] abbreviates: measured here: total cells with miR-34 induction, stronger effect = lower value.
Where [19] appears, read: measured here: total cells without miR-34 induction.
[20] abbreviates: MELAS cybrid survival, CellTiter-Glo 48 h, stronger effect = higher value.
Where [21] appears, read: Rieske KO mouse fibroblast survival, CellTiter-Glo 72 h.

The structures appear in SMILES notation. Values joined by “and” are separate entries in the source; they are usually repeats but may differ in a detail not shown here. Identical values can stand only once. Results filed as inconclusive are left out. Active and inactive are the calls of the source.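 How the source made its calls, unless noted: active means mean z-score across replicates of 1.96 or higher in either the MELAS or the Rieske mutant cell line; inactive means the rest.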

The viability is a read-out of living cells in per cent, often relative to untreated cells.

NAD(+) hydrolase SARM1 (Homo sapiens), sequence (Q6SZW1 whole entry, looked up): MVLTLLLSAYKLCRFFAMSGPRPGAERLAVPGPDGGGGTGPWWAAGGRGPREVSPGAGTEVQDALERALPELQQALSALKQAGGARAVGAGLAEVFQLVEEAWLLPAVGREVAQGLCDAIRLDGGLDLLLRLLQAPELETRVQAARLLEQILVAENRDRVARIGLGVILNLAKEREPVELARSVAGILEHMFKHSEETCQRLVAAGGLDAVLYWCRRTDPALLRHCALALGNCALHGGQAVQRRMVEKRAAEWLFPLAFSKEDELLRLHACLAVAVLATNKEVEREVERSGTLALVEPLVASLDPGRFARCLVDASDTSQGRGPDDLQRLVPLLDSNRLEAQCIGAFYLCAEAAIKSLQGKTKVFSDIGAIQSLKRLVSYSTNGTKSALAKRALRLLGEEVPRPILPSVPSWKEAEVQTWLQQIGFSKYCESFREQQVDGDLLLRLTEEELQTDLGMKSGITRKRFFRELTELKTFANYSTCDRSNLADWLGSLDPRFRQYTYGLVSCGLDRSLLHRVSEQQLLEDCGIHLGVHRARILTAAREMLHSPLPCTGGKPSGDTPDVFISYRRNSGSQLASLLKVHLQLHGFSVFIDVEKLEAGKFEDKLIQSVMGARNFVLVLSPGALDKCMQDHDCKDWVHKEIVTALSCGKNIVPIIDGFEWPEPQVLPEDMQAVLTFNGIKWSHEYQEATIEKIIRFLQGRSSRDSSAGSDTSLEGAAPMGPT
ATP-dependent translocase ABCB1 (Homo sapiens), sequence (P08183 whole entry, looked up): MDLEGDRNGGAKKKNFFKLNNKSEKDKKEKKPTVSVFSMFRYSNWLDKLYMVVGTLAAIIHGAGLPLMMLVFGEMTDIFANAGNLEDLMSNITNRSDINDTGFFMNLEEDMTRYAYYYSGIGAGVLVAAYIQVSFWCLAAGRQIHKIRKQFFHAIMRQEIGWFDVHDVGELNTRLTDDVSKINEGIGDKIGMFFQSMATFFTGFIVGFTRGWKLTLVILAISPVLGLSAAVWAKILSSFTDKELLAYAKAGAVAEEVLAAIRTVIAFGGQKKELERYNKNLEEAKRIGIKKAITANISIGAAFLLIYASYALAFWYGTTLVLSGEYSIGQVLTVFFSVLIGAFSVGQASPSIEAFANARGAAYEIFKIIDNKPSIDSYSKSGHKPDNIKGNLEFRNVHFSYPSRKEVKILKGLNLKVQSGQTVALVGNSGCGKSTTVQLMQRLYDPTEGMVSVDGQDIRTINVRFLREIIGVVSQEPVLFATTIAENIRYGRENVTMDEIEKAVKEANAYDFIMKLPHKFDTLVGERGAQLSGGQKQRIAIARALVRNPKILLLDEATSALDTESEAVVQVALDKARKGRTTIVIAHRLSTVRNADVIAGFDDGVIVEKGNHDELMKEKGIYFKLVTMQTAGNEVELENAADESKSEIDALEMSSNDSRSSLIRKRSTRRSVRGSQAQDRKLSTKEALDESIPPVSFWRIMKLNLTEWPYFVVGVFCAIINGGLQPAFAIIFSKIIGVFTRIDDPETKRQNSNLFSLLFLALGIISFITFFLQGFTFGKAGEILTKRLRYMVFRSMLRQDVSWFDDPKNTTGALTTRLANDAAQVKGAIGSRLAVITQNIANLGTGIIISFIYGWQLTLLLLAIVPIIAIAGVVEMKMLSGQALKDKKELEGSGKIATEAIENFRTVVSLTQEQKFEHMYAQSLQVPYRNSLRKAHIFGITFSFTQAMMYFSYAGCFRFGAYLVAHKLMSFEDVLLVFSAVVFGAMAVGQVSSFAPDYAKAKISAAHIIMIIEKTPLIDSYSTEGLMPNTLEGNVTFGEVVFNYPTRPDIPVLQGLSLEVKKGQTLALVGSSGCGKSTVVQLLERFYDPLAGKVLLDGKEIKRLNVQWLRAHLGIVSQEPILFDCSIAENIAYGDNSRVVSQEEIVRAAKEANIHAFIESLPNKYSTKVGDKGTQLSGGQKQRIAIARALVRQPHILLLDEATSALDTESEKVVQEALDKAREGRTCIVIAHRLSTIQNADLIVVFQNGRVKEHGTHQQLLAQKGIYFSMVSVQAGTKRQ

For `CCN(CC)C(=O)/C(C#N)=C/c1cc(O)c(O)c([N+](=O)[O-])c1`, in test [1], the parasite load remaining is 40.1% (inactive). Also, the viability in [1] worked out at 102%. Moreover, the nuclear beta-catenin stimulation in [2] (at 10 µM) is -0.4% (inactive); in test [2] (stimulation, at 2 µM) it was 1.2%. Also, in [3], the insulin secretion stimulation was 1.5% (inactive). For the same molecule, the viability decrease in test [4] was 36% (inactive). Also, the tube area decrease in test [5] was 61.4% (active). Further, the GLP1 secretion stimulation in [6] was 0% (inactive). Also, the inhibition of viability in test [7] is 29.2% (inactive). For the same molecule, the results for the viability decrease (inhibition) in test [8] and in [9] were 92.4% (active) and 35.8% (inactive), respectively. Further, the results for the fold change in [10] (setting [16]) and in [10] (setting [17]) were 0.873 (inactive) and 0.914, respectively. Besides, the figures for the cell count in [10] (setting [18]) and in test [10] (setting [19]) were 10100 and 11500, respectively. Besides, the z-score in test [11] (setting [20]) was -0.387 (inactive) and -1.06 (inactive); in test [11] (setting [21]) it was -0.365 and -0.513; in [13], 0.125 (inactive). For the same molecule, the remaining NAD in test [12] is 10 nM (inactive).

`O=C(O)Cc1cccc2ccccc12`: the nuclear beta-catenin stimulation is -0.7% (inactive) in [2] (at 10 µM) and 0.6% in [2] (stimulation, at 2 µM). Besides, in test [3], the insulin secretion stimulation was -1.5% (inactive). Moreover, the viability decrease in test [4] is -6.45% (inactive). Moreover, the tube area decrease in [5] was 0% (inactive). For the same molecule, the GLP1 secretion stimulation in test [6] was 1.9% (inactive). For the same molecule, in [7], the inhibition of viability was 12.9% (inactive). The viability decrease (inhibition) is 39.8% (inactive) in test [8] and -0.4% (inactive) in test [9]. In addition, the fold change in test [10] (setting [16]) is 0.971 (inactive); in test [10] (setting [17]) it was 1.32. For the same molecule, the cell count in test [10] (setting [18]) turned out to be 8040; in test [10] (setting [19]), 8280. For the same molecule, the results for the z-score in [11] (setting [20]), in test [11] (setting [21]) and in test [13] were 0.391 (inactive), -0.24 and 0.46 (inactive), respectively.

Take `OCCOCCN1CCN(C(c2ccccc2)c2ccc(Cl)cc2)CC1` (centres undefined): the fluorescence slope change in [14] is 127% (active). Besides, the survival in [15] was 12.3 (inactive). For the same molecule, the parasite load remaining in test [1] was 40.8% (inactive) and 106% (inactive). Besides, the viability in test [1] was 45.3% and 147%. Also, the nuclear beta-catenin stimulation in [2] (at 10 µM) was 3.6% (inactive); in [2] (stimulation, at 2 µM), 2.4%. Also, the insulin secretion stimulation in [3] was 4.2% (inactive). Moreover, in [4], the viability decrease is -78.9% (inactive). Besides, the tube area decrease in test [5] is 28% (inactive). In test [6], the GLP1 secretion stimulation was 13.3% (inactive). The inhibition of viability in test [7] is 38.2% (inactive). For the same molecule, the viability decrease (inhibition) was 46.4% (inactive) in [8] and 14.4% (inactive) in [9]. The fold change in test [10] (setting [16]) is 0.893 (inactive) and 0.907 (inactive) and 0.862 (inactive); in test [10] (setting [17]), 1.48 and 0.309 and 0.812. Also, the cell count is 8690 and 7710 and 8370 in [10] (setting [18]); 9730 and 8500 and 9700 in [10] (setting [19]). In addition, the z-score in [11] (setting [20]) was -0.954 (inactive) and -0.244 (inactive) and -0.546 (inactive); in [11] (setting [21]), 0.434 and -0.172 and -0.069; in test [13], -0.645 (inactive).

As to `Cc1cc2c(OCC(CNC(C)(C)C)OC(=O)c3ccccc3)cccc2[nH]1` (centres undefined), in [1], the parasite load remaining is 45.6% (inactive). The viability in test [1] was 114%. Moreover, the nuclear beta-catenin stimulation in [2] (at 10 µM) is -0.6% (inactive); in test [2] (stimulation, at 2 µM), -2.3%. Besides, the insulin secretion stimulation in test [3] was 38.9% (active). Besides, in test [4], the viability decrease was 8% (inactive). Moreover, the tube area decrease in [5] is -1.9% (inactive). In [6], the GLP1 secretion stimulation was 8.9% (inactive). In test [7], the inhibition of viability is 30.9% (inactive). Besides, the results for the viability decrease (inhibition) in test [8] and in test [9] were -10.4% (inactive) and -25.2% (inactive), respectively. The fold change is 0.853 (inactive) in test [10] (setting [16]) and 1.26 in test [10] (setting [17]). Also, the cell count in test [10] (setting [18]) is 9400; in [10] (setting [19]), 11000. Also, the z-score in test [11] (setting [20]) was -0.871 (inactive); in [11] (setting [21]) it was -1.26; in [13], 0.13 (inactive).

Take `COc1nccnc1NS(=O)(=O)c1ccc(N)cc1`: the nuclear beta-catenin stimulation in test [2] (at 10 µM) was 1.5% (inactive); in test [2] (stimulation, at 2 µM) it was 3.9%. Further, the insulin secretion stimulation in test [3] was 1.7% (inactive). For the same molecule, the viability decrease in test [4] was 3.6% (inactive). For the same molecule, the tube area decrease in test [5] was 2.9% (inactive). Further, the GLP1 secretion stimulation in [6] is 2.7% (inactive). For the same molecule, the inhibition of viability in [7] is 6.8% (inactive). The viability decrease (inhibition) is -1.3% (inactive) in test [8] and -5.6% (inactive) in [9]. The fold change in test [10] (setting [16]) is 0.87 (inactive); in test [10] (setting [17]) it was 0.163. The cell count was 9240 in test [10] (setting [18]) and 10600 in [10] (setting [19]). In addition, the z-score in test [11] (setting [20]) was 0.483 (inactive); in [11] (setting [21]), -0.166; in [13], -0.33 (inactive).

The record behind these values is PubChem BioAssay.
